Compound activity: PubChem BioAssay, National Center for Advancing Translational Sciences (NCATS)
The list is not random: actives were taken first. Their share in the collection is about 10%.
JMJD2A Tudor inh – inhibitors of human JMJD2A Tudor domain; O75164; AlphaScreen JMJD2A-Tudor / H3K4me3 peptide binding; Potency, µM (titrated, usually from 114 µM), inactives show at the top dose activity change, negative = inhibition, usual class: inhibitors; hit rate 4.4% among 390,000; note: potency is the fitted concentration of half-maximal effect; % is set by controls: 0 for no effect and ±100 for the full control effect; nearly all actives have a fitted effect of over 50% in size
Target sequence (O75164 whole entry, looked up, the tested form may be a part): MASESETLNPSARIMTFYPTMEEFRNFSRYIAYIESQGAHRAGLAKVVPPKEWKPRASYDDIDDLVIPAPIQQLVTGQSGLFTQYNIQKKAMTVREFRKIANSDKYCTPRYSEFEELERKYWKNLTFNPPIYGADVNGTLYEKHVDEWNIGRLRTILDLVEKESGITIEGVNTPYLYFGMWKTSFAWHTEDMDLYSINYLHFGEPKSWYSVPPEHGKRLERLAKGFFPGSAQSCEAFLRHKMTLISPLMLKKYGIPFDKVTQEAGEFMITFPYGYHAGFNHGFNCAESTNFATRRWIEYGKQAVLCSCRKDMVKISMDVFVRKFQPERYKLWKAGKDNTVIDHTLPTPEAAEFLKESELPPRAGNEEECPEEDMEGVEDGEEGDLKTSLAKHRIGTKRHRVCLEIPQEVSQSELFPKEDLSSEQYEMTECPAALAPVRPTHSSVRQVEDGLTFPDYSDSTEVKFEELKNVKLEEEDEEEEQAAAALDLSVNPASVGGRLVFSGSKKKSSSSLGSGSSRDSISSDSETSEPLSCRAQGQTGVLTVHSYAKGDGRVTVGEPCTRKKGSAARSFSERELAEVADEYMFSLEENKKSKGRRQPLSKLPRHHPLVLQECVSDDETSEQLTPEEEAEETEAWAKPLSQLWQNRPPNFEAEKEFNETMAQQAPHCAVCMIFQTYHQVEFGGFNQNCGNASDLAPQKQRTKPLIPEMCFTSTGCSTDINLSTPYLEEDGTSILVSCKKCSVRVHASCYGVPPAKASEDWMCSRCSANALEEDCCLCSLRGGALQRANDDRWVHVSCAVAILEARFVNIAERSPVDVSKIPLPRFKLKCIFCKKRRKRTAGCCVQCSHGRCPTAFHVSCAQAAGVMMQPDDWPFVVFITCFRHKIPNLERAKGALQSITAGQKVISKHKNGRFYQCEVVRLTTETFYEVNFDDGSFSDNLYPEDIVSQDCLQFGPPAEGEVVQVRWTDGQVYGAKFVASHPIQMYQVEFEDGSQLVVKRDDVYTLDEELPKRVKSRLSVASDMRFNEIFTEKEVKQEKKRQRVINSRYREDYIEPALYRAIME
BAZ2B block – blocks human BAZ2B; Q9UIF8; AlphaScreen BAZ2B-H3K14Ac peptide displacement; Potency, µM (top dose mostly 114 µM), without a hit: at the top dose activity change, negative = inhibition, actives largely listed as inhibitors; hit rate 4.4% among 360,000; AID 504333; note: potency is the fitted concentration of half-maximal effect; % is set by controls: 0 for no effect and ±100 for the full control effect; nearly all actives have a fitted effect of over 60% in size
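Protein-peptide AlphaScreen: BAZ2B 50 nM, b-H3K14Ac 50 nM, 1x PBS pH 7.4 + 0.01% Tween-20. Preincubation 30 min RT; cpd 30 min RT (top 110 uM); beads 20 min RT, light-protected.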
G9a inh – inhibitors of human histone lysine methyltransferase G9a; G9a H3K9 monomethylation, AlphaScreen, 2 h; Potency, µM (top dose mostly 102 µM), for the others: at the highest dose activity, negative = inhibition, most hits filed as inhibitors; hit rate 8.8% among 350,000; note: potency is the fitted concentration of half-maximal effect; % is set by controls: 0 for no effect and ±100 for the full control effect; nearly all actives have a fitted effect of over 75% in size
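AlphaScreen detection with an anti-monomethyl H3K9 antibody quantified product after a 2 h room-temperature reaction containing 500 nM biotinylated H3K9 peptide, 20 µM SAM and 20 nM enzyme, which had been preincubated 15 min with compound.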
Six1-Eya2 inh – Six1/Eya2 interaction inhibition; AlphaScreen GST-Six1/His-Eya2 binding, biochemical; active compounds read low; activity change, % (test concentration not listed); hit rate 0.56% among 360,000; AID 651725; in the data active = activity change below about -65%; inconclusive = mostly about -30% to -63%; note: % is set by controls: 0 for no effect and ±100 for the full control effect
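Six1/Eya2 binding was read as AlphaScreen signal after compounds were pinned into GST-Six1 plus His-tagged Eya2 (5X stock 250/500 nM) in pH 8.0 Tris/NaCl/TCEP buffer, beads added, then incubated 1 h, 37 C, dark.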
CtBP-E1A blk – CtBP/E1A binding inhibition | activity change, % (no concentration beside the values) | AID 651724 | hit rate 0.49% among 340,000 | AlphaScreen GST-E1A/His-CtBP binding, 1536-well; active compounds read low; in the data active = activity change below about -65%; inconclusive = mostly about -30% to -63%; note: % is set by controls: 0 for no effect and ±100 for the full control effect
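Homogeneous bead-based format: GST-tagged E1A captured on glutathione donor beads, His-tagged CtBP on nickel acceptor beads; compounds precede bead addition by 2 h at 37 °C.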
HP1b binding inh – inhibitors of HP1-beta chromodomain binding to methylated histone tails. Potency, µM (highest dose often 114 µM), inactives show at the highest dose activity change, negative = inhibition, hits mostly inhibitors. AlphaScreen HP1-beta / biotin-H3K9me3 peptide binding. AID 540317. hit rate 0.56% among 390,000. P83916; note: potency is the fitted concentration of half-maximal effect; nearly all actives have a fitted effect of over 70% in size
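AlphaScreen: HP1-beta (50 nM) preformed 30 min with biotin-H3(1-18)K9me3 peptide (50 nM) in PBS pH 7.4, 0.01% Tween-20. Compound added for 30 min at RT, then streptavidin donor/nickel chelate acceptor beads (10 ug/mL) for 30 min.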
* hit, by the source's call; ? = inconclusive; / = no result shown; [ ] = another dose, or the depositor's remark. Unless noted, calls come from the whole dose curve; as a rule, active = well fitted inhibition curve with a large enough effect; inconclusive = small, poorly fitted or top-dose-only effect; inactive = no such curve, though single readings can be large or run the other way.

SMILES | JMJD2A Tudor inh | BAZ2B block | G9a inh | Six1-Eya2 inh | CtBP-E1A blk | HP1b binding inh
O=C(Nc1cccc(S(=O)(=O)N2CCCC2)c1)c1cccc(S(=O)(=O)N2CCOCC2)c1 | -2% | 5% | 22%[12.7 µM] | -9 | / | 32%
CCN(CC)CCCNC(=O)c1c2c(nc3ccccc13)C(=O)N(C1CCCCC1)C2 | -20% | -3% | 8%[59 µM] | / | / | 19%
CN(C)c1ccc(NC(=O)CCn2c(=S)oc3ccccc32)cc1 | ? | 25µM* | ? | -23 | -16 | -2%
CCOc1cc(N2CCOCC2)c(OCC)cc1NC(=O)c1ccc2ncsc2c1 | -27% | -38% | 4%[12.7 µM] | -6 | / | 13%
C[C@@H](C(=O)NC1CCN(Cc2ccccc2)CC1)N1C(=O)N2CCc3c([nH]c4ccccc34)[C@@]2(C)C1=O | ? | ? | -17% | -7 | -12 | -11%
O=C(CN1C(=O)COc2ccc(S(=O)(=O)N3CCCC3)cc21)N1CCN(c2ccc(F)cc2)CC1 | -16% | ? | -43%[59 µM] | / | / | 17%
COc1ccc(CCNC(=O)Cn2cc(S(=O)(=O)Cc3ccc(F)cc3)c3ccccc32)cc1OC | -22% | -3% | 4%[59 µM] | / | / | 7%
COc1ccc(NC(=O)C(NC(=O)/C=C\c2ccc3c(c2)OCO3)c2ccc(C)cc2)cc1 (centres undefined) | -17% | -2% | -26%[59 µM] | / | / | -2%
CCOc1ccc(-n2c(SCC(=O)N3CCc4ccccc43)nc3c([nH]c4ccccc43)c2=O)cc1 | -14% | 3% | 6%[59 µM] | / | / | 14%[57 µM]
O=C(NC(=S)Nc1ccc2nc[nH]c2c1)c1ccccc1 | -19% | -22% | 50µM* | -2 | 0 | 10%
Cc1oc(-c2cccc(Cl)c2)nc1CSc1nnc(C)n2c1cc1occc12 | -10% | -11% | -4%[59 µM] | / | / | 31%
COc1ccccc1NC(=O)C1=C(C)Nc2nc(CCCO)nn2C1c1cccc(O)c1 (centres undefined) | -12% | 5% | 33%[59 µM] | / | / | 59%
Cc1c(Cl)cccc1NC(=O)NCc1ccc(F)cc1 | -8% | -5% | 50µM* | 5 | / | 11%
CN1CCCN=C1/C=C\c1cccs1 | / | / | 5%[21.5 µM] | / | / | /
COc1cc(OC)cc(-c2nc3n(n2)C(c2ccccc2F)C(C(=O)Nc2cccnc2)=C(C)N3)c1 (centres undefined) | -29% | -11% | 22%[59 µM] | / | / | 14%
CSc1ccccc1-c1n[nH]c(=S)o1 | ? | -10% | 6.3µM* | 7 | -30 | -3%
COc1ccc(O)c(C2Nc3ccccc3C(=O)N2Cc2ccccc2)c1 (centres undefined) | 79µM* | / | / | / | / | /
C=CCn1nc([N+](=O)[O-])nc1Sc1cccc2cccnc12 | -11% | -10% | -20% | -94* | -95* | 19%
Cc1cccc(N/N=C/c2ccc(C)s2)c1 | ? | ? | ? | -15 | -23 | -8%
O=S(=O)(N=C(NS(=O)(=O)c1ccc(Cl)cc1)c1ccccc1)c1ccc(Cl)cc1 | -22% | / | / | 8 | 14 | 12%
CCOC(=O)C1CCN(CC(=O)Nc2cc(S(=O)(=O)N3CCOCC3)ccc2C)CC1 | 4µM* | 79µM* | 22µM* | -19 | -2 | 71µM*
CCCN1CCN(C(=O)c2ccccc2-c2nc3ccccc3s2)CC1 | -24% | -31% | 40µM* | 3 | -14 | 23%
Cc1ccc(/C=C/C(=O)N2CC(C)CC(C)C2)o1 (centres undefined) | 50µM* | -35% | 8.9µM* | -3 | -4 | ?
COc1ccccc1-c1nc(C#N)c(N2CCC(Cc3ccccc3)CC2)o1 | ? | -1% | ? | ? | -23 | ?
O=C1C(=O)N(CCN2CCOCC2)C(c2cccnc2)/C1=C(/O)c1ccccc1 (centres undefined) | / | -9% | -6%[12.7 µM] | / | / | /
SMILES | JMJD2A Tudor inh | BAZ2B block | G9a inh | Six1-Eya2 inh | CtBP-E1A blk | HP1b binding inh
COc1ccccc1C(=O)N/C(=C/c1ccc(Br)cc1)C(=O)N1CCCC1 | 50µM* | -15% | 14% | -1 | 3 | -19%
Oc1ccc(C(=S)N2CCN(c3cccc(Cl)c3)CC2)cc1 | 56µM* | 40µM* | 5µM* | -25 | -10 | ?
COc1ccc(CNC(=O)CC2N=C3c4ccccc4N=C(SCC(=O)Nc4ccc(C(C)C)cc4)N3C2=O)cc1 (centres undefined) | -29% | -15% | -7%[59 µM] | / | / | 17%
CCOC(=O)C1CCC(CN(Cc2ccc(OC)cc2)S(=O)(=O)c2ccc(F)c(C(=O)Nc3ccc(C)c(C)c3)c2)CC1 (centres undefined) | -27% | -1% | 9%[59 µM] | / | / | 3%
Cn1c(=O)[nH]c(=O)c2c1nc(SCCN1CCCCC1)n2CCCc1ccccc1 | ? | -31% | 8.9µM* | -2 | 2 | -10%
CCOc1ccccc1OCC(=O)Nc1cc(S(=O)(=O)N2CCCCC2)ccc1N1CCN(CC)CC1 | -24% | -1% | 3.5µM* | -17 | -13 | -14%
CCC1CN(C(=O)Nc2cc(Cl)ccc2C(=O)OC)c2ccccc2S1 (centres undefined) | -10% | -5% | -16%[59 µM] | / | / | 59%
Cc1cc2n(n1)CCC(=O)N2Cc1ccc(C(=O)Nc2ccc(Br)c(C)c2)cc1 | -5% | -12% | -33%[59 µM] | / | / | 15%
C=C1CCN(c2ccc(C(=O)NCc3ccccc3)cc2[N+](=O)[O-])CC1 | ? | ? | 22µM* | -9 | -9 | -6%
COc1ccc(OC)c(S(=O)(=O)N2CCN(Cc3ccccc3)CC2)c1 | 1% | -9% | / | -1 | / | 28%
Nc1ccc2c(O)cc(S(=O)(=O)O)cc2c1 | 45µM* | / | / | ? | ? | ?
CCN(CC)CCn1c(-c2ccccc2)csc1=Nc1ccccc1 | 18µM* | 50µM* | 2.2µM* | / | / | ?
CCOc1ccccc1NC(=O)C(C)N(c1ccccc1)S(C)(=O)=O (centres undefined) | 6% | -1% | -10%[59 µM] | / | / | 15%
CC1CN(CCOc2cccc(Oc3ccccc3)c2)CC(C)O1 (centres undefined) | 20µM* | 50µM* | 10µM* | -7 | 9 | ?
COc1ccc(C(=O)Nc2ccc(-n3nncc3-c3ccc(OC)c(OC)c3)cc2)cc1 | -16% | -10% | 14%[59 µM] | / | / | 5%
CCc1ccc(-n2cc(-c3ccc(F)cc3)[n+]3c2SCCC3)cc1 | -17% | 0% | -7% | -9 | -15 | -10%
CC(C)c1ccc2occ(-c3nn[nH]n3)c(=O)c2c1 | 18µM* | 56µM* | ? | -4 | -6 | -3%
Cc1ccc(-n2c(C)nc3oc4ccccc4c(=O)c3c2=O)cc1 | 50µM* | 45µM* | 56µM* | -20 | -23 | -25%
O=C(O)c1ccc(Cl)c(S(=O)(=O)Nc2ccc(S(=O)(=O)Nc3cccc(Cl)c3)cc2)c1 | -6% | -33% | 56µM* | -9 | -25 | -2%
COCCCNCCOCCSc1ccc(Cl)cc1 | 1.8µM* | ? | ? | 16 | -3 | ?
COC(=O)c1c(C)sc(-c2c(-c3ccc4c(c3)OCCO4)[nH]c3c2c(=O)n(C)c(=O)n3C)c1O | -24% | -14% | -2%[59 µM] | / | / | 3%
COC(=O)C1=C(C)NC(C)=C(C(=O)OC)C1c1cc2ccc(C)cc2[nH]c1=O | -17%[57.1 µM] | -7% | ? | -11 | -9 | 62%
